MBNL1 CUG block = MBNL1-poly(CUG) RNA binding inhibition; Q9NR56; TR-FRET MBNL1-His/biotin-(CUG)12 binding, 665/545 ratio; 0.036% of 280,000 active; Potency, µM (top dose mostly 57.5 µM), without a hit: at the top dose activity change, negative = inhibition, actives largely listed as inhibitors; active means well fitted inhibition curve with a large enough effect in the signal ratio, with a control signal flat, not every such curve was filed as active; inconclusive means small, poorly fitted or top-dose-only effect, or effect the other way, or a change in a side signal; inactive means no such curve, though single readings can be large or run the other way; the % refers to the signal ratio; further: potency means the concentration at half of the fitted maximal effect; on the % scale 0 is the no-effect control and ±100 the full control effect
Target sequence (Q9NR56 whole entry, looked up): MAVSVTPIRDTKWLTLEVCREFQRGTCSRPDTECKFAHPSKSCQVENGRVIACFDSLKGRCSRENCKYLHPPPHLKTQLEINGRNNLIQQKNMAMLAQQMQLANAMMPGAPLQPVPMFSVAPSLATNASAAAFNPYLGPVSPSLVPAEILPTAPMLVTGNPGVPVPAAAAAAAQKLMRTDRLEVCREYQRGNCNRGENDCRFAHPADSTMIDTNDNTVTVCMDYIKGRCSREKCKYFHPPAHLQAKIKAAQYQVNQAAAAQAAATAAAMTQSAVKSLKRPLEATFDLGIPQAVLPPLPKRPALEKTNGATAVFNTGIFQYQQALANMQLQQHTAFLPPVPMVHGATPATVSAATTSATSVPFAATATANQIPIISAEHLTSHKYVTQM
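TR-FRET between His-tagged MBNL1 and biotin-(CUG)12 RNA, detected with Tb anti-His antibody (0.055 ng/ul) and streptavidin-XL665 (5 nM), 60 min at room temperature. Compounds titrated 92 nM to 58 uM; 665/545 nm ratio normalized to buffer and complex controls.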
Epigenetic reg = regulators of epigenetic silencing causing reporter derepression in mouse cells. murine LDR cells, GFP reporter derepression, 30 h. Potency, µM (doses to about 53.9 µM), without a hit: top-dose GFP activation, hits mostly activators. 0.2% of 280,000 active; further: potency means the concentration at half of the fitted maximal effect; % of control where 0% means no effect; nearly all actives have a fitted effect of over 60% in size
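Murine LDR cells carrying a silenced, genomically integrated CMV-driven GFP reporter were exposed to compound for 30 hours at 37 C. After PBS washes, GFP-positive cells (20–120 um objects) were counted by laser-scanning microplate cytometry.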
CBFb RUNX1 block = CBF-beta/RUNX1 interaction disruption | AlphaScreen CBFb-His/RUNX1-biotin binding, biochemical | 230,000 tested, under 10 active | Potency, µM (titrated, usually from 59.8 µM), for the others: top-dose activity, negative = inhibition, most hits filed as inhibitors; further: % of control where 0% means no effect
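Interaction loss through any mechanism counts as activity. Pre-formed complex of His-CBF-beta and biotin-RUNX1 (30 nM apiece) is incubated with compound 15 min, then with 50 ng nickel and 50 ng streptavidin beads for 90 min before AlphaScreen detection.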
IL2 activator = activators of IL-2. IL-2 activation reporter assay, cell-based qHTS; stimulated with anti-CD3/CD4/CD28 beads; in transgenic mouse T cells. activation, % (series mostly up to about 46 µM). 0.065% of 360,000 active. AID 652025; in the data active means activation above about 50%; inconclusive means mostly about 30% to 49%; further: 0% is about no effect
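Unstimulated transgenic mouse T cells, 750 per well, received compound and, after 60 minutes, anti-CD3/anti-CD4 bead plus anti-CD28 stimulation. EGFP and DsRed were quantified after 18 hours.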
TRHR PAM = TRH receptor (human) allosteric enhancement; P34981; TRHR cells, fluo-8 calcium fluorescence, EC20 TRH enhancement; enhancement, % at 2 µM; 0.66% of 360,000 active; AID 493056; in the data active means enhancement above about 30%; further: 0% is about no effect
Target sequence (P34981 whole entry, looked up): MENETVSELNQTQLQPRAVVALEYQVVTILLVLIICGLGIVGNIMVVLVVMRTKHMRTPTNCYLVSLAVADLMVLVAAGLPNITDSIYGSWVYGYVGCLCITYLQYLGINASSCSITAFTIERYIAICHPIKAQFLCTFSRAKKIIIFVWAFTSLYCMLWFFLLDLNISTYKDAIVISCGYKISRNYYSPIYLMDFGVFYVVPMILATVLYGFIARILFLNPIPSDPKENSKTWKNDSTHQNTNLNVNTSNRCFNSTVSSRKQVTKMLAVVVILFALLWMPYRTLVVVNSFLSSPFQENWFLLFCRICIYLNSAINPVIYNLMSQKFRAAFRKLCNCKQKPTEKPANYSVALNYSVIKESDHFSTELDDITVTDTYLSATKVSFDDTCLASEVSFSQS
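TRHR-expressing cells loaded with fluo-8 calcium dye were read kinetically (ex 480/em 530) during compound addition, then stimulated with an EC20 of TRH (10 nM final). Enhancement of the Gq-mediated intracellular calcium response was scored.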
TRHR ag = activates the human TRH receptor. P34981. TRHR cells, calcium flux fluo-8, FDSS agonist mode. activation, % at 2 µM. 0.18% of 360,000 active. AID 493084; in the data active means activation above about 30%; further: 0% is about no effect
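TRHR-expressing cells, plated overnight in medium with 10% serum, were loaded with fluo-8 calcium dye at room temperature. After a 10 s baseline, library compound was pin-added and calcium release was recorded kinetically (ex 480/em 530) as agonist response.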
C127i cell count = counter-screen for epigenetic modulators: effect in parental c127i cells; Potency, µM, inactives show at the highest dose fluorescent cell count, usual class: activators; 20% of 60 active; AID 493065; shares compounds with Epigenetic reg; mouse c127i parental cells, fluorescent cell count, 30 h
HCC4017 viab = HCC4017 cytotoxicity of epigenetic modulator hits. shares compounds with Epigenetic reg. HCC4017 NSCLC viability, CellTiter-Glo ATP luminescence, 72 h. Potency, µM (titrated, usually from 46.1 µM), for inactives: at the top dose activity change, negative = cytotoxicity, hits mostly cytotoxic. 30% of 45 active. AID 493071
H358 viab = reduces H358 lung cancer cell viability among epigenetic modulators; shares compounds with Epigenetic reg; H358 NSCLC viability, ATP luminescence, 72 h; Potency, µM (highest dose often 46.1 µM), without a hit: at the top dose activity change, negative = viability loss, most hits filed as cytotoxic; 30% of 45 active
MBNL1 TRFRET = MBNL1-poly(CUG) RNA binding inhibition confirmed. shares compounds with MBNL1 CUG block. TR-FRET MBNL1-His / biotin-(CUG)12 binding, 60 min. Potency, µM (highest dose often 57.6 µM), for inactives: top-dose activity change, negative = inhibition, most hits filed as inhibitors. 50% of 140 active. AID 493199
MBNL1 AlphaScrn = confirmation of MBNL1-(CUG)12 RNA binding inhibitors, orthogonal format. 30% of 140 active. shares compounds with MBNL1 CUG block. AlphaScreen MBNL1-His / biotin-(CUG)12 binding. Potency, µM (doses to about 57.7 µM), without a hit: top-dose activity, negative = inhibition, most hits filed as inhibitors. AID 493205
Menin-MLL HTRF = MBNL1-CUG RNA binding inhibitor counterscreen activity. 20% of 120 active. shares compounds with MBNL1 CUG block. Potency, µM (titrated, usually from 57.6 µM), for inactives: at the highest dose activity, negative = inhibition, hits mostly inhibitors. His-Menin/biotin-MLL peptide TR-FRET counterscreen
* marks the source's active call; other numbers are inactive results; ? = inconclusive; . = no result shown; [ ] = dose if it differs, or a comment. In the library only some 0.88% were active in any assay of this set; here they are far more common. Unless noted, the call rests on the fitted dose curve; in most records, active means well fitted curve in the direction sought with a large enough effect; inconclusive means small, poorly fitted or top-dose-only effect, or another doubt; inactive means no such curve, though single readings can be large; an effect the other way counts as inactive or inconclusive.

SMILES | MBNL1 CUG block | Epigenetic reg | CBFb RUNX1 block | IL2 activator | TRHR PAM | TRHR ag | C127i cell count | others
O=C(N/N=C/c1ccccn1)c1cc(-c2ccc(Cl)cc2)nc2ccccc12 | 41% | 5µM* | ? | -2 | -8 | 1 | 3% | HCC4017 viab=?;H358 viab=?
NCCCC(N)CC(=O)NCC1NC(=O)C(CO)NC(=O)C(N)CNC(=O)C(C2CCN=C(N)N2)NC(=O)/C(=C/NC(N)=O)NC1=O (stereo unspecified) | . | . | . | . | . | . | . | MBNL1 TRFRET=-1%;MBNL1 AlphaScrn=-7%
CC(Sc1ncc(C#N)c(N)n1)C(=O)Nc1ccccc1 (stereo unspecified) | 40µM* | 0% | 8% | -1 | 2 | 0 | . | MBNL1 TRFRET=-1%;MBNL1 AlphaScrn=?;Menin-MLL HTRF=-2%
Cc1cc(N2CCN(c3ccc([N+](=O)[O-])c4cccnc34)CC2)c2ccccc2n1 | . | 7.1µM* | -4% | -2 | 4 | -1 | 14µM*
O=c1oc2ccccc2cc1-c1nnc(Nc2ccc(Cl)cc2Cl)s1 | . | -1% | . | . | -8 | -1 | .
Cn1c2cc(C#N)sc2c2cnn(Cc3ccccc3F)c(=O)c21 | . | . | . | . | 5 | 0 | .
COC(=O)c1ccc(NC(=O)C(=O)c2c[nH]c3ccccc23)cc1 | 6% | . | . | 0 | 7 | 0 | .
COc1cccc(N2CCN(C(=O)CCc3c(C)nc4c(c3C)c(=O)n(C)c(=O)n4C)CC2)c1 | . | -1% | . | . | 1 | 0 | .
CCOc1ccc2[nH]c(=O)c(C(c3nnnn3Cc3ccco3)N3CCN(C)CC3)cc2c1 (stereo unspecified) | ? | 18% | . | -1 | 2 | 0 | . | MBNL1 TRFRET=-6%;MBNL1 AlphaScrn=-10%;Menin-MLL HTRF=4%
CCc1ccc(NC(=O)C2CCC(CNS(=O)(=O)c3ccc4c(c3)CC(C)N4C(C)=O)CC2)cc1 (stereo unspecified) | . | ? | . | . | 4 | 2 | 1% | HCC4017 viab=?;H358 viab=-11%
Cc1ccc(SCc2nc(-c3ccc(C(=O)NCC(C)c4ccccc4)cc3)oc2C)cc1 (stereo unspecified) | . | 9% | . | . | 10 | 4 | .
N#CC1=C(N)n2c(s/c(=C\c3cccs3)c2=O)=C(C#N)C1c1cccs1 (stereo unspecified) | -11% | 10µM* | -17% | 2 | -5 | 4 | 14µM*
O=C(Nc1cccnc1Cl)c1cc(-c2cccc(O)c2)on1 | 7.1µM* | . | . | 1 | -3 | -1 | . | MBNL1 TRFRET=13µM*;MBNL1 AlphaScrn=?;Menin-MLL HTRF=-62%
COCCNC(=O)CCC1CCN(C/C=C/c2ccccc2OC)CC1 | -34% | . | . | -2 | 7 | 1 | . | MBNL1 TRFRET=-20%;MBNL1 AlphaScrn=?;Menin-MLL HTRF=5%
NC(=NCc1ccc2c(c1)OCO2)NC(=O)c1ccccc1 | . | 2% | 5% | 1 | -3 | 0 | . | MBNL1 TRFRET=13µM*;MBNL1 AlphaScrn=13µM*;Menin-MLL HTRF=4%
CCOc1ccc(NC(=O)c2nc(S(=O)(=O)Cc3ccccc3F)ncc2Cl)cc1 | . | ? | . | . | -8 | -2 | 0% | HCC4017 viab=7.1µM*;H358 viab=7.9µM*
O=C1Cc2ccccc2C(=O)N1Cc1ccccc1 | 25µM* | -8% | 5% | -2 | 3 | 1 | . | MBNL1 TRFRET=-9%;MBNL1 AlphaScrn=?;Menin-MLL HTRF=3%
O=C(O)c1ccc(N/N=C/c2ccc(-c3cccc(Cl)c3)o2)cc1 | ? | 8% | 3% | -1 | -1 | 0 | .
CCOn1c(=O)c[n+]([O-])c2ccccc21 | ? | 10µM* | 14% | -2 | 2 | 4 | 28% | HCC4017 viab=-3%;H358 viab=-5%
COc1ccc2c(C)nc(Nc3nc(-c4ccccc4)cc(=O)[nH]3)nc2c1 | 5% | 3.5µM* | -2% | -4 | 10 | -4 | 6% | HCC4017 viab=8.9µM*;H358 viab=4.4µM*
COc1cc2c(cc1OC)C(COc1ccc3c(C)cc(=O)oc3c1)N(C(=O)c1cccc(C)c1)CC2 (stereo unspecified) | . | 2% | . | . | -2 | 0 | .
Cc1cc2c(c(=O)n1CCN(C)C)C(c1ccccc1Br)C(C#N)=C(N)O2 (stereo unspecified) | 10µM* | 1% | 2% | -1 | -1 | 0 | . | MBNL1 TRFRET=13µM*;MBNL1 AlphaScrn=-7%;Menin-MLL HTRF=26µM*
CCOC(=O)c1ccc(-c2ccc(/C=C(\C#N)C(=O)Nc3cccc(C)c3)o2)cc1 | . | ? | . | . | 13 | 1 | .
CN(C)S(=O)(=O)c1cccc(NC(=S)N/N=C/c2ccco2)c1 | 6% | 3.5µM* | -11% | 0 | 3 | 1 | 6% | HCC4017 viab=-1%;H358 viab=-3%
Cc1cc(Nc2ccccc2)nc(NCc2ccccc2)n1 | 40µM* | 6% | -5% | -1 | 6 | 5 | . | MBNL1 TRFRET=?;MBNL1 AlphaScrn=3.7µM*;Menin-MLL HTRF=-12%
CC(=O)c1cccc(Nc2nc(N3CCOCC3)nc(N3CCOCC3)n2)c1 | 1% | . | . | 2 | -8 | -1 | .
COc1ccc(C)cc1NC(=O)Cn1cc(S(=O)(=O)Cc2ccccc2Cl)c2ccccc21 | . | 0% | . | . | -7 | 1 | .

Bioassay records (PubChem BioAssay)
